# Source: PubChem BioAssay AID743311 (Broad Institute, 2014)
# Results with a measured potency or affinity are listed apart. Calls of active or inactive are those of the source. How the calls were made is not given here.
# Assay: HepG2 cell cytotoxicity, dose response, cytotoxicity control, plate reader, dry powder, set 6 (AID 743311)
# Settings: series mostly up to 26 µM; activity change, negative = cytotoxicity: at the top concentration
SMILES,"activity change, negative = cytotoxicity",outcome
Cc1cccc(OCCn2cnc3ccccc32)c1,19.8% (inactive),
Clc1ccccc1OCCn1cnc2ccccc21,33.7% (inactive),
CSc1nc2ccccc2n1CCOc1ccc(C)cc1,20% (inactive),
CCCCc1nc2ccccc2n1CCOc1ccccc1,16.6% (inactive),
Cc1cccc(OCCn2c(=S)[nH]c3ccc(C(F)(F)F)cc32)c1,0.759% (inactive),
CC(C)(C)c1ccc(OCCn2c(CO)nc3ccccc32)cc1,-2.48% (inactive),
CCSc1nc2ccccc2n1CCOc1ccccc1,31.5% (inactive),
COc1ccc(OCCn2cnc3ccccc32)cc1,18.3% (inactive),
OCc1nc2ccccc2n1CCOc1ccccc1,6.61% (inactive),
COc1ccccc1OCCn1c(=S)[nH]c2ccccc21,10.4% (inactive),
COc1cccc(OCCn2cnc3ccccc32)c1,16.5% (inactive),
Fc1ccc2c(c1)[nH]c(=S)n2CCOc1ccccc1,,inactive
Cc1cccc(OCCn2c(=S)[nH]c3c(F)cccc32)c1,,inactive
COc1cc(C)ccc1OCCn1cnc2ccccc21,-1.63% (inactive),
c1ccc2c(c1)ncn2CCOc1ccc2c(c1)CCC2,-6.54% (inactive),
Cc1ccccc1OCCn1cnc2ccccc21,15.2% (inactive),
CC(C)(C)c1ccc(OCCn2cnc3ccccc32)cc1,4.09% (inactive),
Fc1ccc(OCCn2c(=S)[nH]c3ccccc32)cc1,7.82% (inactive),
CC(C)Oc1ccc(OCCn2cnc3ccccc32)cc1,22.7% (inactive),
Cc1cc2ncn(CCOc3ccccc3)c2cc1C,-8.27% (inactive),
Cc1ccc(C(C)C)c(OCCn2c(NC#N)nc3ccccc32)c1,3.67% (inactive),
